Compound activity as filed in PubChem BioAssay.
HP1b binding inh: blocks HP1-beta chromodomain binding to methylated histone tails; P83916; AlphaScreen HP1-beta / biotin-H3K9me3 peptide binding; Potency, µM (top dose mostly 114 µM), for the others: at the highest dose activity change, negative = inhibition, hits mostly inhibitors; hit rate 0.56% among 390,000; note: nearly all actives have a fitted effect of over 70% in size
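Compound inhibition of the preformed complex between 50 nM HP1-beta and 50 nM biotinylated H3K9me3 peptide was read by AlphaScreen. Buffer was PBS pH 7.4 with 0.01% Tween-20. Incubations ran 30 min at room temperature, with 10 ug/mL donor/acceptor beads.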
GLS inhibitor: glutaminase GLS (human) inhibition. O94925. GLS enzymatic activity, qHTS titration. Potency, µM (titrated, usually from 45.5 µM), without a hit: at the top dose activity change, negative = inhibition, hits mostly inhibitors. hit rate 0.21% among 410,000. AID 624170; note: % is set by controls: 0 for no effect and ±100 for the full control effect
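Read-out is an Amplex red fluorescence increase coupled through glutamate oxidase and HRP, measured before and after 30 min room-temperature incubation. hKGA is in 45 mM KH2PO4 (pH 8.2) with 0.02% Tween-20; glutamine added as 1mM solution.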
G9a block: blocks human histone lysine methyltransferase G9a; Q96KQ7; G9a H3K9 monomethylation, AlphaScreen, 2 h; Potency, µM (titrated, usually from 102 µM), for the others: at the highest dose activity, negative = inhibition, usual class: inhibitors; hit rate 8.8% among 350,000; note: % is set by controls: 0 for no effect and ±100 for the full control effect; nearly all actives have a fitted effect of over 75% in size
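Using a bead-based AlphaScreen, monomethylated H3K9 product from 2 h room-temperature reactions (G9a 20 nM, peptide 500 nM, SAM 20 uM) was detected with 0.5 ug/mL rabbit anti-H3K9me1 antibody.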
L3MBTL1 inh: L3MBTL1 (human) inhibition | Q9Y468 | AlphaScreen L3MBTL1–H3K9me1 peptide binding | Potency, µM (highest dose often 57.1 µM), for inactives: at the top dose activity, negative = inhibition, usual class: inhibitors | hit rate 0.66% among 230,000 | AID 485360; note: % is set by controls: 0 for no effect and ±100 for the full control effect; nearly all actives have a fitted effect of over 60% in size
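First, the protein-peptide complex forms for 30 min at room temperature (L3MBTL1 50 nM, biotinylated H3K9me1 peptide 75 nM). Next, compounds are pin-transferred and incubated 30 min. Finally, AlphaScreen beads are added and read after 30 min.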
BAZ2B block: inhibitors of human BAZ2B bromodomain; AlphaScreen BAZ2B-H3K14Ac peptide displacement; hit rate 4.4% among 360,000; AID 504333; Potency, µM (titrated, usually from 114 µM), without a hit: top-dose activity change, negative = inhibition, actives largely listed as inhibitors; note: % is set by controls: 0 for no effect and ±100 for the full control effect; nearly all actives have a fitted effect of over 60% in size
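Inhibition is scored as reduced AlphaScreen emission. The BAZ2B/b-H3(5-23)K14Ac complex (50 nM each) in PBS pH 7.4, 0.01% Tween-20 meets compound (up to 110 uM) for 30 min at RT before bead addition.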
JMJD2A Tudor inh: blocks the human JMJD2A Tudor domain | O75164 | AlphaScreen JMJD2A-Tudor / H3K4me3 peptide binding | Potency, µM (highest dose often 114 µM), inactives show at the highest dose activity change, negative = inhibition, hits mostly inhibitors | hit rate 4.4% among 390,000; note: % is set by controls: 0 for no effect and ±100 for the full control effect; nearly all actives have a fitted effect of over 50% in size
An asterisk follows results filed as active; ? = inconclusive; nt = no result given; [ ] = another dose, or the depositor's remark. Sampled rows, rich in hits. Any-hit rate of the full collection: about 10%. Calls come from the whole dose curve; as a rule, active = well fitted curve in the direction sought with a large enough effect; inconclusive = small, poorly fitted or top-dose-only effect, or another doubt; inactive = no such curve, though single readings can be large; an effect the other way counts as inactive or inconclusive. Potency is the fitted concentration of half-maximal effect.

SMILES | HP1b binding inh | GLS inhibitor | G9a block | L3MBTL1 inh | BAZ2B block | JMJD2A Tudor inh
Nc1cccc(C(=O)Nc2cccc3ncccc23)c1 | 19% | 0% | nt | nt | -13% | -3%
CC(C)(C)c1ccc(-c2nnc(SCC(=O)NC3CCS(=O)(=O)C3)n2N)cc1 (stereo unspecified) | 9% | -12% | 20µM* | nt | nt | -24%
Cc1ccc(OC(=O)CSc2nnc(-c3ccc4c(c3)OCO4)o2)c(C)c1 | 37% | 5% | -24%[59 µM] | nt | -3% | -10%
CC1CCc2cc(F)cc3c2N1C(=O)C(C(=O)Nc1cnccn1)C3=O (stereo unspecified) | -17% | nt | nt | nt | nt | -18%
NC(=S)NN=C1c2ccccc2-c2ccccc21 | ? | 8% | -25% | nt | ? | 50µM*
O=C(O)CCCN1C(=O)/C(=C/C=C/c2ccco2)SC1=S | 14µM* | 1% | -170%[12.7 µM] | 0.71µM* | 4µM* | 5.6µM*
Cc1cnn(CCC(=O)NNC(=S)Nc2cccc(Cl)c2)c1 | 42% | 25% | 50µM* | -3% | 8% | -20%
Cc1ccc2c(c1)C(=O)C(=O)N2CCOc1ccccc1 | ? | -14% | 45µM* | -25% | ? | ?
Cn1c(=O)c(C(=O)COC(=O)c2cc(-c3ccccc3)nc3ccccc23)c(N)n(Cc2ccccc2)c1=O | nt | nt | 79µM* | -2% | ? | nt
Cn1c(-c2ccc3c(c2)OCO3)cnc1N | 9% | 21% | 0%[59 µM] | -9% | -37% | ?
O=C(CSC1=Nc2ccccc2N=C(c2ccc(F)cc2)C1)Nc1cc(F)ccc1F | 19%[57 µM] | -1% | -25%[59 µM] | nt | -14% | -17%
COCCNCCCCOc1ccc(C)cc1[N+](=O)[O-] | -21% | 4% | ? | -7% | 56µM* | 2.8µM*
O=[N+]([O-])c1cc(/C=N/O)ccc1SCc1ccccc1 | 39% | 6% | 48%[59 µM] | -4% | -26% | -16%
Cc1ccc(F)c(C2C3C=CCC(C)C3C(=O)N2Cc2ccccc2)c1 (stereo unspecified) | 44% | nt | nt | nt | nt | 19%
O=C(NCCCN1CCOCC1)c1cccc(NC(=O)c2ccccc2)c1 | 42% | 8% | nt | nt | nt | -11%
CCN(CC)c1ccc(CNC(=O)C/C(C)=N/NC(=O)COc2ccc(C)cc2Br)cc1 | ? | 11% | ? | nt | 45µM* | ?
CCc1ccc2[nH]c(=O)c(CN(CC3CCCO3)C(=S)NCc3ccco3)cc2c1 (stereo unspecified) | -7% | 7% | nt | nt | ? | ?
O=C(CCCOc1ccccc1)N1CCN(c2ccccc2)CC1 | 13% | 6% | 0% | nt | -3% | -20%
CC1CCCCC12NC(=O)N(CC(=O)NCCc1ccccc1)C2=O (stereo unspecified) | 14%[57 µM] | -8% | nt | 8% | nt | -14%
O=C(O)c1ccc2c(c1Nc1ccccc1)C(=O)c1ccccc1C2=O | 40µM* | 2% | 40µM* | -24% | ? | 50µM*
Cc1ccc(NC(=O)COC(=O)CCC(=O)c2cccs2)cc1 | 27% | -5% | -11% | 14% | 5% | -1%
COc1ccccc1N1CCN(CC(=O)Nc2ccc(CN3CCCCC3)cc2)CC1 | ? | 0% | 10µM* | -1% | 50µM* | 4µM*
Cc1c(C)n(Cc2ccccc2)c2ccc(C(=O)NCC(C)c3ccccc3)cc12 (stereo unspecified) | -6% | -9% | -33%[59 µM] | nt | -12% | ?
CSCC[C@H](NC(=O)[C@@H]1Cc2ccccc2CN1)C(=O)Nc1ccc2c(c1)OCCO2 | 31% | 6% | 50µM* | nt | ? | -34%
COc1ccc(-n2c(=O)c(-c3ccc(Cl)cc3)nc3cnc(N4CCNCC4)nc32)cc1 | nt | nt | 4%[0.501 µM] | nt | nt | nt
SMILES | HP1b binding inh | GLS inhibitor | G9a block | L3MBTL1 inh | BAZ2B block | JMJD2A Tudor inh
O=P(c1ccccc1)(c1ccccc1)c1nc(-c2ccccc2)oc1N1CCOCC1 | -3% | 0% | 0%[59 µM] | -11% | ? | -20%
CCOc1ccc(NC(=O)C2CCCN(c3nnc(-n4c(C)ccc4C)s3)C2)cc1 (stereo unspecified) | 14% | -7% | -11%[59 µM] | nt | -20% | -28%
C=CCC(O)[C@H](Cc1cnc2ccccc2c1)[C@H](/C=C/CCCC)c1ccccc1 (stereo partly specified) | 60% | nt | nt | nt | nt | 2%
CNC(=S)NNc1nncc2ccccc12 | -14% | ? | 2.5µM* | 0% | -14% | -22%
Cc1[nH]c2ccccc2c1CCN(Cc1cccnc1)C(=S)Nc1cccc(F)c1 | -8% | 23% | 50µM* | nt | nt | ?
O=C(NCC(c1cccs1)S(=O)(=O)c1cccs1)c1ccc(Cl)cc1 (stereo unspecified) | -3% | -4% | 2%[59 µM] | nt | 2% | -11%
CCOC(=O)c1ccc(CNc2ncnc3nc[nH]c23)cc1 | 24%[57 µM] | nt | nt | nt | nt | -15%[57.1 µM]
N#Cc1cc2c(N)c(C(=O)Nc3ccccc3)sc2nc1N | nt | nt | ? | -1% | ? | nt
Cn1cc(S(=O)(=O)N2CCCCCC2)cc1C(=O)N1CCN(c2ccccc2F)CC1 | 17%[57 µM] | -2% | 4%[59 µM] | nt | -19% | -14%
COc1ccc(OC)c(NC(=O)CN2CCCN(Cc3ccccc3Cl)S2(=O)=O)c1 | 52% | 3% | -3%[59 µM] | nt | ? | -13%
C/C(=N\O)C(C)/[N+]([O-])=C/c1nc(C)c(C)n1O (stereo unspecified) | 5% | 29% | nt | nt | nt | 7.1µM*
CCC1=Nc2cc(C(=O)N3CCCCC3)ccc2Sc2ccc(C)cc21 | 0% | -14% | ? | nt | -32% | ?
COc1ccc(Nc2nc(S(=O)(=O)c3ccc(C)cc3)c(Cl)s2)cc1 | -4% | -5% | 45µM* | 0% | -32% | ?
CCn1c(N)c(C(=O)NCc2ccco2)sc1=S | ? | 8% | 10µM* | -28% | ? | ?
CC(C)CCNC(=O)c1cccc(Nc2nc3ccccc3n3nnnc23)c1 | 27% | -6% | 8%[59 µM] | nt | -1% | 2%
CCc1nnc(NC(=O)CN2CCN(c3nc(-c4ccccc4)cs3)CC2)s1 | -10% | 2% | 50µM* | -11% | ? | ?
COCCNC(=O)c1cc(S(=O)(=O)N2CCOCC2)ccc1SCc1cccc(OC)c1OC | 42% | -9% | 28µM* | nt | 4% | -3%
CN1CCS/C1=C\C=C1/SC(=S)N(CC(=O)O)C1=O | 18% | 31% | 40µM* | -11% | ? | -29%
O=C(c1ccc(Cl)c(S(=O)(=O)N2CCCC2)c1)N1CCN(c2ccc(F)cc2)CC1 | -14% | 8% | 45µM* | -28% | 56µM* | ?
CN(C)S(=O)(=O)c1cccc(NC(=O)CSc2cccc3cccnc23)c1 | -7% | ? | 56µM* | nt | 56µM* | ?
CCC(C)C(=O)Nc1nc(-c2ccc3c(c2)NC(=O)CO3)cs1 (stereo unspecified) | ? | -1% | ? | -13% | -9% | -23%[57.1 µM]
